# Results reported in PubChem BioAssay (Tox21).
# Inconclusive results are not listed. Where a call stands in place of a potency, no number is given. Calls of active or inactive are those of the source. Calls come from the whole dose curve; as a rule, active = well fitted cell-killing curve with a large enough effect in the repeat runs; inconclusive = weak or mixed curves, or effect the other way; inactive = flat fitted curve, though single readings scatter.
# Assay: cAMP Responsive Elements (CRE) small molecule antagonists, cell-based qHTS assay: qHTS cell viability counter screen (AID 2060913); note: nearly all actives have a fitted effect of over 40% in size
# Conditions: CRE-bla HEK293T viability, CellTiter-Glo luminescence, 5 h; series mostly up to 92.4 µM
# In short: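 Cytotoxicity counter screen multiplexed with the CRE-bla antagonist read: HEK293T cells in DMEM with dialyzed FBS and 25 mM HEPES were treated 3 hrs under 0.25 uM final NKH477, then viability measured by CellTiter-Glo luminescence.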
row,SMILES,Potency
1,ClCCCCl,inactive
2,COc1ccc2c3c1O[C@H]1[C@H](O)CC[C@H]4[C@@H](C2)N(C)CC[C@@]341,inactive
3,Brc1ccc(Br)cc1,inactive
4,CCOP(=O)(OCC)SCCSCC,inactive
5,N#CC(c1ccccc1)c1ccccc1,inactive
6,CCCN(CCC)c1c([N+](=O)[O-])cc(C(C)C)cc1[N+](=O)[O-],inactive
7,CC(Oc1cccc(Cl)c1)C(=O)O (stereo unspecified),inactive
8,CCCCCCCCCCCOC(=O)c1ccccc1C(=O)OCCCCCCCCCCC,inactive
9,O=C(O)c1nc(Cl)ccc1Cl,inactive
10,O=C=NC1CCCCC1,inactive
11,ClCCN1CCCC1,inactive
12,C=CC(=O)OC,inactive
13,O=P(O)(O)c1ccccc1,inactive
14,C(COCC1CO1)OCC1CO1 (stereo unspecified),inactive
15,ClC(Cl)=C(c1ccc(Cl)cc1)c1ccccc1Cl,inactive
16,CN(C)C(=O)Nc1cccc(C(F)(F)F)c1,inactive
